14-3-3g Raf: modulators of human 14-3-3 gamma - Raf peptide interaction. FP, 14-3-3gamma / TMR-pS259-Raf peptide binding. inhibition, % at 40 µM. 0.19% of 160,000 active. AID 422; in the data active means inhibition above about 30%;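 further: 0% = protein plus tracer without compound and 100% = blank with tracer alone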
Target sequence (P61981 whole entry, looked up): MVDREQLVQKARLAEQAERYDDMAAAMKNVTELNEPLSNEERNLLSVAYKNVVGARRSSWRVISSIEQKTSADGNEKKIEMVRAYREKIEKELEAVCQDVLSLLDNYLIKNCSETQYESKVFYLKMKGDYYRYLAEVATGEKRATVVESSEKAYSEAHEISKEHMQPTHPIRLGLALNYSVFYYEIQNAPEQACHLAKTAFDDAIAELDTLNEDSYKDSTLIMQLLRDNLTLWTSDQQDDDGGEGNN
An asterisk follows results filed as active; + = active, no number; ! = not active in a repeat. The sample as a whole holds a higher share of hits than the screen did.

SMILES	14-3-3g Raf
O=C(Nc1nnc(-c2ccc(F)cc2)o1)c1ccc(S(=O)(=O)N2CCCc3ccccc32)cc1	4
CCN(C(=O)c1cc2cc3ccc(OC)cc3nc2o1)c1cc(C)ccc1C	-8
C1COCCOCCN(CCOCCOCCN2CCOCCOCCOCCOCC2)CCOCCO1	1
CCOC(=O)c1c(NC(=O)CN2CCOCC2)sc2c1CCCC2	-8
COC(=O)c1ccccc1NC(=O)CC(NCc1ccccc1)C(=O)O (centres undefined)	-7
CCOc1cc([N+](=O)[O-])cc(C=Nc2cccc(NC(=O)c3ccccc3)c2)c1O	-74
O=C(CN1CCN(Cc2ccccc2Cl)C1=O)NCc1ccccn1	71*
CCSc1nnc2c(n1)OC(c1ccccc1F)Nc1ccccc1-2 (centres undefined)	3
COc1ccc(C2C(C(=O)N3CCOCC3)=C(C)NC3=C2C(=O)CC(C)(C)C3)c(OC)c1 (centres undefined)	-5
O=C(OCC(=O)N1CCCc2ccccc21)C1CCN(S(=O)(=O)c2cccs2)CC1	0
CC(C)(C)c1ccc(C(=O)Oc2cc(N)n(S(=O)(=O)c3ccccc3)n2)cc1	-3
CCOC(=O)C1=C(CSc2nc(-c3ccncc3)ccc2C#N)OC(N)=C(C#N)C1c1cccnc1 (centres undefined)	-16
C=CCc1cccc2cc(C(=O)Nc3ccccc3CC)c(=O)oc12	-11
CN1CCN(C(=O)c2nonc2N)CC1	5
COc1ccc(Cl)cc1NC(=O)c1nc2nc(-c3ccccc3)cc(C(F)(F)F)n2n1	-1
COc1cccc2c1C(=O)c1c(O)c3c(c(O)c1C2=O)C[C@@](O)(C(=O)CO)C[C@@H]3O[C@H]1C[C@H](N)[C@H](O)[C@H](C)O1	57*
CN(Cc1ccccc1)C(=O)CCNC(=O)Cn1cnc2sc3c(c2c1=O)CCCC3	-1
O=C(NCc1cccs1)c1cc2nc(-c3cccs3)cc(C(F)(F)Cl)n2n1	-1
CCOC(=O)c1ccc(NC2=CC(=NS(=O)(=O)c3cccs3)c3ccccc3C2=O)cc1	67*
O=C(CCN1C(=O)c2ccccc2C1=O)NCc1ccccn1	177*
Cc1ccc(-c2nc3cc(N=Cc4cc(Cl)ccc4O)ccc3o2)cc1	-7
COc1cc2cc(CN(CCN3CCCC3)C(=O)Nc3ccc(F)cc3)c(=O)[nH]c2cc1OC	-10
CCCSc1nnc2c(n1)OC(C1CC=C(C)CC1C)Nc1ccccc1-2 (centres undefined)	6
O=C(CCN1C(=O)c2ccccc2C1=O)NCc1ccncc1	-1
Cc1ccccc1CNC(=O)c1ccc(N(C)S(=O)(=O)c2ccccc2)cc1	-5
SMILES	14-3-3g Raf
COc1cccc2cc(C(=O)C[n+]3ccc(N(C)C)cc3)c(=O)oc12	-5
Cc1ccc(CNC(=O)c2c(C)cc(=O)oc2C)cc1	-4
CC(=O)[C@]1(O)Cc2c(O)c3c(c(O)c2[C@@H](O[C@H]2C[C@H](N)[C@H](O)[C@H](C)O2)C1)C(=O)c1ccccc1C3=O	117*
O=C1Nc2cc(C(=O)N3CCOCC3)ccc2SC1N1CCOCC1 (centres undefined)	38*!
Cc1cccc(Nc2ccc3noc4c3c2C(=O)c2ccccc2-4)c1	-126
CCc1ccccc1N(CC)C(=O)c1cc2cc3ccc(OC)cc3nc2o1	177*
N#CC1=C(N)OC2=C(C(=O)CCC2)[C@]12C(=O)N(CC(N)=O)c1ccccc12	0
COCCNc1ncnc2ccccc12	31*
O=C(O)c1ccc2c(c1NCCO)C(=O)c1ccccc1C2=O	31*
O=C(Nc1ccc2c(c1)C(=O)c1ccccc1C2=O)c1ccc(Br)cc1	-18
CC(=O)Oc1c(-c2ccccc2)c2nc3ccccc3nc2c2ccccc12	33*
CC(C(=O)N(C)C)N(C#N)c1nc(N(C)C)nc(N(C)C)n1 (centres undefined)	-2
O=C1c2cccc3cccc(c23)C(=O)N1c1ccccc1	4
Cc1cn([C@H]2C[C@@H](N=[N+]=[N-])[C@@H](CO)O2)c(=O)[nH]c1=O	-2
O=c1c2cc(Br)ccc2[nH]c(=S)n1CCC1=CCCCC1	-1
O=C(O)C1Cc2c([nH]c3ccccc23)CN1 (centres undefined)	-2
O=C(CN1C(=O)c2ccc([N+](=O)[O-])cc2C1=O)Nc1ccc(Br)cc1C(=O)O	-2
Cc1cccc(N(CC(=O)NC2CCCCC2)S(=O)(=O)c2ccccc2)c1C	38*
O=C(CN1C(=O)c2ccc([N+](=O)[O-])cc2C1=O)Nc1ccccc1[N+](=O)[O-]	3
CCOc1ccc2noc3c2c1C(=O)c1ccccc1-3	4
CCCOc1ccccc1C1C2=C(CC(C)(C)CC2=O)N(CC(=O)O)C2=C1C(=O)CC(C)(C)C2	-3
CC1=CC(C#N)(C#N)C(C#N)(C#N)C(c2ccccc2)N1 (centres undefined)	73*
CC/C(O)=C1\C(=O)CC(c2ccccc2)CC1=NCCC(=O)O (centres undefined)	-7
Cc1cccc(C)c1N(C)S(=O)(=O)c1ccc2[nH]cc(C(=O)NCc3ccccn3)c(=O)c2c1	44*
O=C(CN1CCN(Cc2ccccc2Cl)C1=O)NCc1cccnc1	-5
SMILES	14-3-3g Raf
CCn1c(=O)n(CC(=O)Nc2ccccn2)c(=O)c2ccccc21	0
CCCc1nc(NC(C)=O)c(C#N)c(-c2ccccc2OC)c1CC	-5
N=c1n(Cc2ccccc2)c2ccccc2n1CC(O)c1cccs1 (centres undefined)	-9
CNC(=O)C(Sc1ccccc1)c1ccccc1 (centres undefined)	125*
COc1ccc(OC)c(-n2c(SC)nnc2-c2c[nH]c3ccccc23)c1	1
O=C(Nc1sc2c(c1C(=O)N1CCOCC1)CCCCC2)c1ccco1	0
O=C(CN(Cc1ccccc1)S(=O)(=O)c1ccccc1)NCc1ccncc1	33*
COc1ccc(-c2nc3ccccc3c(C(=O)Nc3ccc(Br)cc3)c2C)cc1	-41
COc1ccc(Br)cc1C1Nc2ccc(Br)cc2-c2nnc(SC)nc2O1 (centres undefined)	-173
CCSC1(SCC)N=C(N)C2(C#N)C(c3ccccc3)NC(C)=C(C)C12C#N (centres undefined)	-6
COc1ccc(Nc2cc(C)nc3c(C)cccc23)cc1	-6
Cc1cc(N2CCOCC2)nc2ccc(NC(=O)CCC(=O)N3CCN(c4cccc(Cl)c4)CC3)cc12	-2
N#Cc1cc2c(nc1SC1CCCCC1O)CCCC2 (centres undefined)	3
O=C(O)c1ccc2c3c(cccc13)C(=O)N(c1ccc(Cl)cc1)C2=O	-8
O=C1c2ccccc2-c2nc(-c3ccccc3)cc3cccc1c23	-14
O=c1c2sccc2n(Cc2cccc([N+](=O)[O-])c2)c(=O)n1-c1ccc(F)cc1	-2
Cc1cccc(CS(=O)(=O)Cc2ccc(C(=O)NCC3CCCO3)o2)c1 (centres undefined)	-5
CCc1ccc(Nc2cc(C(=O)O)c3ccccc3n2)cc1	-3
Oc1ccc2ccccc2c1C=Nc1cccn2cc(-c3ccccc3)nc12	93*
Cc1c(N)cccc1-c1nc2ccccc2s1	3
CN(C(=O)COC(=O)C1c2ccccc2Oc2ccccc21)C1CCS(=O)(=O)C1 (centres undefined)	0
CNC(=O)c1ccc(CNS(=O)(=O)c2ccc(C)cc2)cc1	3
O=C(C1CCC1)N1CCc2cc(S(=O)(=O)NCCCN3CCCCC3)ccc21	-6
Cc1cc(N2CCC(C)CC2)nc2ccc(NC(=O)CCC(=O)N3CCC(Cc4ccccc4)CC3)cc12	-6
COc1ccc(OC)c(S(=O)(=O)Nc2ccc(C(C)=O)cc2)c1	-2
O=C(NCCNc1ccc(Cl)cc1[N+](=O)[O-])c1ccccc1Br	3
